Rows were chosen to be rich in hits. Some 4% of all compounds tested hit in one or more screens of this group.
TRPM1 prom inh – MITF TRPM1 promoter inhibition in SK-MEL-5 cells. AID 488899. SK-MEL-5 TRPM1 promoter luciferase, 24 h. 330,000 compounds, 0.83% hits. inhibition, % at 12.5 µM;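 active = mean inhibition across replicates of 60% or more, whatever share of single replicates reaches that level; inconclusive = some that reach 60%, reason not given; inactive = mean inhibition across replicates below 60%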
esBAF inh – SWI/SNF esBAF complex inhibition | 350,000 compounds, 2% hits | mouse ES cells, Bmi1-luciferase knock-in reporter, 24 h; 100% = twice the neutral-well signal | reporter increase, % at 12.5 µM; in the data active = activation above about 40%; inconclusive = no clear call, values can overlap the other calls;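 note: a rise in the Bmi1 reporter signal indicates esBAF inhibition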
MITF TRPM1 HTS – MITF TRPM1 promoter activation in melanoma cells | SK-MEL-5 TRPM1-promoter luciferase, 24 h; % of positive control, neutral wells = 0 | activation, % at 12.5 µM | 300,000 compounds, 0.75% hits | AID 588334;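 active = mean activation of at least 80% with every replicate also reaching 80%; inconclusive = mean reaches 80% but some replicate falls short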
LMP1 NFkB inh – reduces LMP1-driven NF-kappaB luciferase signal. LMP1-induced NF-kappaB luciferase reporter cells, luminescence. inhibition, % at 12.5 µM. 350,000 compounds, 0.69% hits; in the data active = inhibition above about 41%; inconclusive = no clear call, values can overlap the other calls
Wnt act – activators of Wnt/beta-catenin signaling; 300,000 compounds, 1.2% hits; AID 743398; activation, % at 9.35 µM; Wnt/beta-catenin reporter cell assay, activator, plate reader; in the data active = activation above about 30%, passing the limit was not always enough; inconclusive = no clear call, values can overlap the other calls
C2C12 statin – suppressors of simvastatin-induced myotoxicity in C2C12 myotubes; 330,000 compounds, 0.78% hits; rescue of ATP level, % at 7.49 µM; ATP luminescence, 48 h; scaled: DMSO 0, geranylgeraniol control 100; AID 602340;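 active = mean ATP rescue above about 67%, or every replicate alone reaching that limit, limit read from the data, passing the limit was not always enough; inconclusive = no clear call, values can overlap the other calls; inactive = mean under the limit and some replicate under it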;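 note: myotubes were challenged with 10 µM simvastatin during compound exposure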
Each line names hits and unclear results; the compound was inactive in the other large screens.

CCOc1ccc(NC(=O)c2ccco2)cc1	none (no result: Wnt act)
Cc1ccc(OCC(O)CN2C(=O)NC(C)(C)C2=O)cc1 (stereo not drawn)	none (no result: Wnt act)
c1ccc(SCc2cc(-c3ccccc3)no2)cc1	MITF TRPM1 HTS 94 (no result: esBAF inh, C2C12 statin)
COc1ccc2[nH]c(C)c(CCN3C(=O)OC(C)(C)C3(C)O)c2c1 (stereo not drawn)	LMP1 NFkB inh 90
CC(C)CN(CC(C)C)c1nn[nH]n1	C2C12 statin 114 (no result: esBAF inh)
Cc1cc(Nc2ccc(Br)cc2)n2nc(C)nc2n1	none
Cc1ccn2c(Nc3ccccc3)c(-c3ccccn3)nc2c1	TRPM1 prom inh inconclusive, LMP1 NFkB inh 59
Brc1ccccc1-n1nnc(-c2nccs2)n1	esBAF inh inconclusive, MITF TRPM1 HTS 90.8, Wnt act 45.1
Cc1ccc(C(=O)/C=C/C(=O)c2ccc(C)cc2)cc1	LMP1 NFkB inh 45.0 (no result: esBAF inh, C2C12 statin)
C[C@@H]1CCCCO[C@H](CN(C)C(=O)Nc2ccc(F)cc2)[C@H](C)CN([C@@H](C)CO)C(=O)c2cc(NC(=O)Cc3ccccc3)ccc2O1	C2C12 statin 86.8 (no result: TRPM1 prom inh, MITF TRPM1 HTS, LMP1 NFkB inh, Wnt act)
Cc1noc(C)c1S(=O)(=O)Nc1ccc2c(c1)C(=O)N([C@H](C)CO)C[C@H](C)[C@H](CN(C)C(=O)Nc1ccc(C(F)(F)F)cc1)OCCCC[C@H](C)O2	none (no result: TRPM1 prom inh, MITF TRPM1 HTS, LMP1 NFkB inh, Wnt act, C2C12 statin)
Cc1ccc(-c2nn(-c3ccccc3)cc2C=O)o1	esBAF inh inconclusive, Wnt act 45.5
CCNC(=O)C[C@H]1C=C[C@H](NS(=O)(=O)c2ccc(C)cc2)[C@H](CO)O1	none (no result: TRPM1 prom inh, MITF TRPM1 HTS, LMP1 NFkB inh, Wnt act)
COc1ccc(Cn2c(C3CC3)nc3ccc(NC(=O)C4CC4)cc3c2=O)cc1	esBAF inh 67.4, MITF TRPM1 HTS 118.3 (no result: C2C12 statin)
Cc1ccccc1S(=O)(=O)NCC[C@@H]1CC[C@H](NC(=O)C2CCOCC2)[C@H](CO)O1	none (no result: TRPM1 prom inh, MITF TRPM1 HTS, LMP1 NFkB inh, Wnt act)
CC1CCc2c(sc3ncn(Cc4ccc(C(=O)O)cc4)c(=O)c23)C1 (stereo not drawn)	none
Cc1ccc(Nc2nc(N)nc(COC(=O)c3ccc(Br)o3)n2)cc1	none
COc1oc(C(=O)NC2CCCCC2)c(-c2ccc(Cl)cc2)c1S(=O)(=O)c1ccccc1	none (no result: esBAF inh, MITF TRPM1 HTS, C2C12 statin)
C[C@@H]1CCCCO[C@@H](CN(C)S(=O)(=O)c2cccs2)[C@H](C)CN([C@@H](C)CO)C(=O)c2cc(NC(=O)Nc3ccc(F)cc3)ccc2O1	C2C12 statin 84 (no result: TRPM1 prom inh, MITF TRPM1 HTS, LMP1 NFkB inh, Wnt act)
CNc1cc(CSc2ccc(Cl)cc2)nc(C)n1	esBAF inh 52
Cc1ccc([N+](=O)[O-])cc1S(=O)(=O)Nc1cccc(-c2ccc(N3CCOCC3)nn2)c1	MITF TRPM1 HTS 87.5
Cc1sc2nc3ccc(NCc4ccco4)nn3c(=O)c2c1C	none (no result: esBAF inh, Wnt act, C2C12 statin)
O=C(NCCCNC(=O)c1ccc(Cl)cc1Cl)c1ccccn1	none
Cc1cc2c3c(c1)C1(SCC(=O)N1c1ccc(F)cc1)C(=O)N3C(C)(C)CC2C (stereo not drawn)	C2C12 statin 110 (no result: Wnt act)
CCN(CC)CCCNC1=C(Cl)C(=O)c2ccccc2C1=O	TRPM1 prom inh 110
Cc1ccc(SCc2cn3c(C)csc3n2)cc1	MITF TRPM1 HTS 84
O=Cc1ccc(-c2cccs2)s1	LMP1 NFkB inh 76 (no result: esBAF inh, MITF TRPM1 HTS, C2C12 statin)
Cc1cccc(NC(=O)CSc2ncnc3nc[nH]c23)c1	none (no result: Wnt act)
CNc1cncc(-c2ccc(F)cc2F)n1	none (no result: TRPM1 prom inh, MITF TRPM1 HTS, LMP1 NFkB inh, Wnt act)
Cc1ccccc1OCc1nnc2c3cnn(C)c3ncn12	esBAF inh 54, MITF TRPM1 HTS 90 (no result: Wnt act)
C[C@H]1CN([C@@H](C)CO)C(=O)c2cc(NC(=O)Cc3ccccc3)ccc2O[C@H]1CN(C)C(=O)Nc1ccc2c(c1)OCO2	esBAF inh 71.1 (no result: TRPM1 prom inh, MITF TRPM1 HTS, LMP1 NFkB inh, Wnt act)
O=C(COC(=O)c1cccc(NC(=O)c2ccco2)c1)c1ccc(Br)cc1	Wnt act 43 (no result: MITF TRPM1 HTS)
Cc1ccc(C2(c3ccccc3)NC(=O)N(CC(=O)NCc3ccccc3)C2=O)cc1C (stereo not drawn)	LMP1 NFkB inh 70
Cc1ccccc1Nc1nc(N)nc(COC(=O)c2ccco2)n1	esBAF inh 77.1
Cc1cc(=O)oc(C)c1C(=O)NCCCN1CCN(c2ccc(F)cc2)CC1	none (no result: Wnt act)
COc1ccc(/C=C/c2nc3sc4c(c3c(=O)o2)CCC4)cc1	none (no result: Wnt act)
COc1ccc(C(=Cc2ccccc2[N+](=O)[O-])C(=O)O)cc1	Wnt act 49.3
O=C1NC2(CCCCC2)C(=O)N1/N=C/c1ccccc1Br	esBAF inh 49.2
O=C(Cc1ccccc1)N1CCC(c2ccccc2)C1 (stereo not drawn)	esBAF inh 46
Cc1ccc2nc(-c3ccc(NS(=O)(=O)c4ccccc4)cc3)sc2c1	none (no result: esBAF inh, C2C12 statin)
CCOC(=O)N1CCN(S(=O)(=O)c2cc(Br)cc3c2N(C(C)=O)C(C)C3)CC1 (stereo not drawn)	none (no result: Wnt act)
Fc1ccccc1Cn1nnc2c(NCCc3ccccn3)ncnc21	esBAF inh 47.7 (no result: Wnt act)
O=c1oc(-c2cccs2)nc2sc3c(c12)CCCCC3	esBAF inh 43, MITF TRPM1 HTS inconclusive
CCc1ccc(OCCNc2cc(N3CCNC(C)C3)ccc2[N+](=O)[O-])cc1 (stereo not drawn)	TRPM1 prom inh 78.6
COc1ccc(C2CC(=O)C3=C(C2)NC(C)=C(C(=O)Nc2ccccc2C)C3c2coc3ccc(C)cc3c2=O)cc1OC (stereo not drawn)	none (no result: Wnt act)
O=S(=O)(NC1c2cccc3cccc(c23)C1Sc1ncccn1)c1ccccc1 (stereo not drawn)	LMP1 NFkB inh 60.6 (no result: esBAF inh, C2C12 statin)

Compound activity as filed in PubChem BioAssay.
